Source: PubChem BioAssay (National Center for Advancing Translational Sciences (NCATS))
This is a sample that favours compounds with a hit; in the whole collection about 1.7% have one here.
GLP-1R agonist: agonists of human GLP-1 receptor; P43220; HEK293 GLP-1R CRE-luciferase, luminescence, 4-6 h; cells express a hypersensitive GLP-1R form; Potency, µM (highest dose often 45.6 µM), without a hit: at the top dose activation, most hits filed as activators; actives 0.007% (n = 380,000); AID 624172; also: % of control where 0% means no effect
GLP1R inv ag: inverse agonists of human GLP-1 receptor; P43220; HEK293 GLP-1R CRE-luciferase, luminescence, 24 h; GLP-1R form is constitutively active; Potency, µM (highest dose often 38.3 µM), inactives show top-dose activity change, negative = inhibition, hits mostly inhibitors; actives 1.6% (n = 410,000); AID 624417; also: % is scaled to controls: 0 for no effect and ±100 for the full control effect; nearly all actives have a fitted effect of over 55% in size
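Stable HEK293 clone (constitutively active GLP-1R + cAMP-response luciferase); 200 cells/uL plated, 12 h pre-culture, compound 24 hr, 37 deg C/5% CO2; detection reagent 12 min RT; luminescence.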
HEK293 tox: cytotoxic in the GLP-1 receptor inverse agonist counter-screen | HEK293 cAMP-luciferase reporter cells, luminescence, 24 h | Potency, µM (doses to about 38.3 µM), for the others: top-dose activity change, negative = inhibition, most hits filed as inhibitors | actives 0.13% (n = 410,000) | AID 624418;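 also: loss of luciferase light is scored as toxicity; % is scaled to controls: 0 for no effect and ±100 for the full control effect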
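Step one: seed cells (200 cells/uL, DMEM with 10% Nu serum, 1% pen-strep). Step two: 12-hour incubation at 37 deg C. Step three: pin 23 nL compound, incubate 24 hr. Step four: add luciferase reagent, read luminescence 12 min later.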
PTHR1 ag: activates the human parathyroid hormone receptor PTHR1; Q03431; HEK293 GP2 PTHR1 cells, GloSensor cAMP luminescence, 1 h; Potency, µM (titrated, usually from 115 µM), inactives show top-dose activation, hits mostly activators; actives 0.075% (n = 410,000); AID 743266; also: nearly all actives have a fitted effect of over 55% in size
Target sequence (Q03431 whole entry, looked up): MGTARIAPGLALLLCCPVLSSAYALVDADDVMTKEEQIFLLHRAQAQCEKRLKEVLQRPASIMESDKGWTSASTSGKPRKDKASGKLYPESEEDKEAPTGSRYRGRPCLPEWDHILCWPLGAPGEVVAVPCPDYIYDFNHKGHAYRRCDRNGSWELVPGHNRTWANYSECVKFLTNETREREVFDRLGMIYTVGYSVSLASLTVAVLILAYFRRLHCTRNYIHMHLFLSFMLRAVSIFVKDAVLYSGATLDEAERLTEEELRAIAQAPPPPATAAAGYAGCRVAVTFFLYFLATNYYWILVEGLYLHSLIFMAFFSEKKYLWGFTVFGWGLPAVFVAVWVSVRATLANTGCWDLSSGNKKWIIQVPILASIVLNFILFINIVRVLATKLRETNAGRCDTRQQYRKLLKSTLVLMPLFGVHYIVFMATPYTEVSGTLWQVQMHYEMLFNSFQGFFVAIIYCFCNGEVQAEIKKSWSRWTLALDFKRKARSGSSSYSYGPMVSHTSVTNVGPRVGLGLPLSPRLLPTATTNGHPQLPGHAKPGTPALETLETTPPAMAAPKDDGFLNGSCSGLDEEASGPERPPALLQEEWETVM
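HEK-293-derived GP2 cells expressing PTHR1 and a GloSensor cAMP reporter, 3,000/well, plated overnight, given luciferin plus IBMX (each 0.5 mM as added) for 1 h at 37 °C, then compound for 1 h at 37 °C. Luminescence was read after 15 min at room temperature.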
* = called active by the depositor; i = inactive; ? = inconclusive; · = no result given; [ ] = dose if it differs, or a comment. Calls follow the shape of the dose curve; as a rule, active = well fitted curve in the direction sought with a large enough effect; inconclusive = small, poorly fitted or top-dose-only effect, or another doubt; inactive = no such curve, though single readings can be large; an effect the other way counts as inactive or inconclusive. Potency is read from the fitted curve at half-maximal effect.

SMILES | GLP-1R agonist | GLP1R inv ag | HEK293 tox | PTHR1 ag
CC(C)N(C(=O)c1cc2c(Cl)nc3ccccc3c2s1)C1CCCCC1 | -1% | -10% | -9% | i
COc1ccc(C2c3[nH]c4ccccc4c3CCN2C(=O)CCC2CCCC2)cc1 (stereo unspecified) | · | ? | 0% | -5%
CCN(Cc1ccc(OC)cc1)c1ccc(-c2nc(-c3ccncc3)no2)cc1[N+](=O)[O-] | · | ? | -15% | -24%
CCOC(=O)C1(CC2CC2)CCN(C(=O)c2cc(C3CC3)nc3ccccc23)CC1 | 1% | 10µM* | 2% | -21%
CCOC(=O)c1[nH]c2ccccc2c1NC(=O)c1ccccc1OCC | · | ? | ? | i
Cc1cccc(COCC(Cc2ccccc2)N2CCN(C(=O)c3cccc(Cl)c3)CCC2=O)c1 (stereo unspecified) | -1% | ? | ? | -22%
CCCCc1cc2c(=O)c(C(=O)OC)c[nH]c2cc1OCc1ccccc1 | 1% | · | · | ·
CCOC(=O)c1cccc(NC(=O)c2nn(-c3ccc(OC)cc3)c(=O)c3c2c2ccccc2n3C)c1 | · | -15% | -4% | i
Clc1ccc(-c2csc(Nc3ccccc3)[n+]2Cc2ccco2)c(Cl)c1 | -5% | 2.8µM* | 6% | -38%
C[C@@]12CCC=C[C@H]1[C@H](c1ccc3ccccc3c1/C=C/c1ccccc1)N(Cc1ccccc1)C2=O | 0% | 5% | 2% | 5%
O=C(Cc1ccc(Br)cc1)Nc1ccccc1Sc1ccccc1 | -1% | 10µM* | -1% | i
CN(C)S(=O)(=O)c1cccc(N=C2NN=C(c3ccccc3)CS2)c1 | -10% | 11µM* | ? | i
Cc1ccc2c(c1)[C@H]1[C@H](CO2)[C@H](c2ccccc2)[C@]2(C)C(=O)Nc3ccc(Br)cc3C(=O)N12 | -6% | 3.2µM* | 5% | i
O=C(NCCc1ccc(F)cc1)Nc1ccc([N+](=O)[O-])cc1 | -3% | 4µM* | -21% | -34%
CC[N+]1(C)CCC(O)(/C=C/c2ccccc2)C(C(=O)/C=C/c2ccccc2)C1 (stereo unspecified) | -15% | 10µM* | ? | -32%
O=C(CCC1CCN(Cc2ccccc2)CC1)c1ccc2c(c1)NCCCC2 | 1% | · | · | ·
Cn1c(C(=O)NCc2ccc(F)cc2)cc2c(=O)n(C)c3ccccc3c21 | -1% | 5% | -3% | -16%
Cc1oc(-c2ccccc2Cl)nc1CS(=O)(=O)CC(=O)NCc1ccc(F)cc1 | -1% | ? | 1% | -22%
COc1ccc(-c2oc(NC(=O)CSc3nncn3C)c(C#N)c2-c2ccc(OC)cc2)cc1 | -8% | 1.6µM* | -36% | -32%
O=C(Nc1nc2ccccc2n1CCN1CCOCC1)c1ccc(COc2ccccc2Br)o1 | 13% | ? | 3.5µM* | -23%
CCCN1CCN(c2ncnc3sc(C(=O)Nc4ccc(OC(F)(F)F)cc4)c(C)c23)CC1 | · | 10µM* | -5% | i
Cc1ccc(CN2CCSc3ccc(C(=O)Nc4ccc(C)cc4)cc32)cc1 | · | -11% | 1% | -47%
CC(C)C(=O)Nc1cccc(C(=O)Nc2nnc(C(F)(F)F)s2)c1 | · | -16% | 19% | -23%
COc1ccccc1CNC(=O)Cc1csc(NC(=O)Nc2ccccc2OC)n1 | -9% | ? | ? | -2%
COc1ccccc1C(c1nnnn1CCc1ccccc1)N1CCN(c2ccccc2)CC1 (stereo unspecified) | 4% | 8% | -7% | i
SMILES | GLP-1R agonist | GLP1R inv ag | HEK293 tox | PTHR1 ag
CC(C)(C)c1ccc(OCC(O)CN2CCN(C(=O)c3ccccc3)CC2)cc1 (stereo unspecified) | 6% | 10µM* | -11% | -2%
COc1cc(OC)c(N(C)S(=O)(=O)c2cccc(C(=O)OCC(=O)c3c[nH]c4ccccc34)c2)cc1Cl | -13% | ? | -2%[1.53 µM] | -20%
Cc1cc2c(cc1C)CSC(c1ccccc1O)SC2 | -8% | -41% | -17% | i
COc1ccc(N2CCN(c3oc(COc4ccccc4)nc3C#N)CC2)cc1 | 4% | 2.8µM* | 2% | -9%[57.5 µM]
C/C(=N\NC(=S)NC1CCCCC1)c1c(F)cccc1F | 18% | 4µM* | ? | -23%
Cc1ccc(Cn2cc(/C=N/Nc3ccc([N+](=O)[O-])cn3)c3ccccc32)cc1 | 8% | 11µM* | ? | -20%
CCc1ccccc1NC(=O)C(=O)NCCCN1CCOCC1 | 6% | 17% | 0% | i
CC(C)(C)c1ccc(C2=NC(C)(C)N(CC(=O)Nc3ccc(F)c(F)c3)C2=O)cc1 | · | 11µM* | 1% | -15%
COc1ccccc1C(=O)N(CCN(C)C)c1nc2cc(C)cc(C)c2s1 | 8% | 11µM* | -17% | 14%
CC(=O)c1ccc(N2CCN(C(=O)c3ccc(Cn4c(=O)[nH]c5ccccc5c4=O)cc3)CC2)cc1 | · | -4% | 0% | i
CCNC(=O)c1cnc2c(-c3ccccc3)c(C)nn2c1C | · | 1% | -8% | 3%
Cc1ccc(CNC(=S)Nc2ccc(NS(=O)(=O)c3ccc(C)cc3)cc2)cc1 | 0% | 10µM* | ? | -7%
CCOC(=O)N1CCC(N(CCN(C)C)C(=S)Nc2cc(C)ccc2C)CC1 | -3% | -25% | -11% | i
CCCOc1ccc(NC(=O)CC2C(=O)N(C)C(=S)N2Cc2cccs2)cc1 (stereo unspecified) | -7% | 7.9µM* | -19% | -9%[57.5 µM]
CC(=O)c1cccc(Nc2nc(-c3cccc(C)c3)nc3ccccc23)c1 | · | ? | -3% | -47%
COc1ccc(Cl)cc1NC(=O)c1cc(=O)c2cc(C)cc(C)c2o1 | · | 4% | -12% | i
CCN(CC)S(=O)(=O)c1ccc2c(c1)N(CC(=O)N1CCN(c3ccccc3F)CC1)C(=O)CO2 | 13% | -16% | -11% | i
CCOC(=O)C1CCN(C(=O)c2cc3ccc4cccnc4c3[nH]2)CC1 | · | 1% | -2% | -12%
O=C(NCCC1=CCCCC1)c1cc(COc2c(F)cccc2F)on1 | 4% | ? | -13% | -17%
CC(C(=O)NCCC1=CCCCC1)c1ccc([N+](=O)[O-])cc1 (stereo unspecified) | 16% | 10µM* | 4% | -2%
Cc1ccc(C(O)(C(=O)NNc2ccccn2)c2ccc(C)cc2)cc1 | 4% | 33% | -3% | -3%
CCOC(=O)[C@]12CCC=C1N(CCC1=CCCCC1)C(=O)[C@H](CC(=O)NCCc1ccccc1OC)C2 | 7% | -8% | 7% | i
Cc1nc(SCc2cccc(Cl)c2)nc2c1CCCC2 | · | -13% | 23% | i
CCOC(=O)c1cccc(Nc2ncnc3ccc(C)cc23)c1 | 4% | 11µM* | -16% | -27%
Cc1ccc(N(CC(=O)Nc2cc(Cl)ccc2Oc2ccccc2)S(C)(=O)=O)c(C)c1 | -4% | 7.1µM* | 3% | -47%[57.5 µM]
Cc1c(CCOC(=O)c2ccc(Cl)cc2Cl)sc[n+]1CC(=O)c1ccc(Br)cc1 | 5% | 10µM* | ? | -38%
